Screens deposited in PubChem by several laboratories.
BAP1 block: human BAP1 deubiquitinase inhibition | calls only at 20 µM | recombinant BAP1, Ub-AMC hydrolysis fluorescence kinetic; hits give low values | 0.48% of 72,000 active | Q92560 | AID 436;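 active = activity remaining at or below 50% of control, provided the compound also passes the data quality filters; inactive = the rest, including low values that fail the filters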;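 note: 100% = DMSO wells rate and 0% = substrate alone blank rate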
HePTP inh: human HePTP phosphatase inhibition | inhibition, % at 20 µM | recombinant HePTP phosphatase activity, OD absorbance | P35236 | 0.64% of 110,000 active; in the data active = inhibition above about 50%;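 note: plate controls were vehicle for no effect and reference inhibitor for full effect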
MKP-1 inh: inhibitors of human MKP-1 phosphatase; recombinant MKP-1, OMFP hydrolysis fluorescence; inhibition, %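 (compounds tested at a single concentration somewhere between 10 and 100 µM)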; 0.15% of 65,000 active;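 active = inhibition above about 50%, limit read from the data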;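 note: 0% = DMSO max control wells and 100% = wells with enzyme stopped by NaOH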
PLAP act: activators of human placental alkaline phosphatase. P05187. purified PLAP enzyme, luminescent substrate read-out; hits give high values. activation fold at 20 µM. 1.2% of 96,000 active; in the data active = activation fold above about 2
Cdc25B inh: human M-phase inducer phosphatase 2 inhibition. P30305. recombinant Cdc25B, OMFP fluorescence Ex485/Em525. inhibition, %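 (compounds tested at 10 µM final in the well)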. 0.1% of 65,000 active; in the data active = inhibition above about 50%
Target sequence (P30305 whole entry, looked up): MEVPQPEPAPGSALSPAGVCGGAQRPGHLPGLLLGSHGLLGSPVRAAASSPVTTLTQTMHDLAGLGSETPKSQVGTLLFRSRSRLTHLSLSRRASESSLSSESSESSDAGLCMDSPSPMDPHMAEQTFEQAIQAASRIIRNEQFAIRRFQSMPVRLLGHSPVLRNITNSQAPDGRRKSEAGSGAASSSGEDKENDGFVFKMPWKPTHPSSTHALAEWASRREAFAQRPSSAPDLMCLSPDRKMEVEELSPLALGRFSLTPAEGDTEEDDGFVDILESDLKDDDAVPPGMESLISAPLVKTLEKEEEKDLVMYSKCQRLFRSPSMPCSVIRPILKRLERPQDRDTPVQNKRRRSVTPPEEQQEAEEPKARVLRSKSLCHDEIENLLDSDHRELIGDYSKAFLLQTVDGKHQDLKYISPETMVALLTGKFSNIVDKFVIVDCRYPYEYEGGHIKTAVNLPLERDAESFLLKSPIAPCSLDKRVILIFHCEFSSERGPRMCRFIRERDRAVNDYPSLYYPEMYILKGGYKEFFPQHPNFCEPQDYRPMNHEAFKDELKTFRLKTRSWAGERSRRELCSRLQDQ
Numbers without * were called inactive; i = inactive; / = no result given; + = active, no number; ! = not active in a repeat. Hits are enriched below; roughly 1.4% of the tested compounds scored in any of these assays.

SMILES	BAP1 block	HePTP inh	MKP-1 inh	PLAP act	Cdc25B inh
O=C(CN1C(=O)/C(=C\c2ccccc2F)SC1=S)Nc1ccc(C(=O)O)cc1	/	53*	/	/	/
COc1ccc(N2CCN(Cc3cc(=O)oc4c3ccc3ccccc34)CC2)cc1	+	0	-6	1.3	-11
COc1ccccc1N1CCN(CC(O)COC2CC(C)CCC2C(C)C)CC1 (stereo unspecified)	/	-7	/	/	/
Cc1ccc(C(C)C)c(OCC(=O)Nc2ccc(OC(F)(F)F)cc2)c1	/	83*	/	/	/
O=C(NNc1ccccn1)C(=O)NNS(=O)(=O)c1ccc(Cl)cc1	/	/	/	2.4*	/
COc1ccc2c(c1)C(C)CC(C)(C)N2C(=O)CSc1ncn[nH]1 (stereo unspecified)	i	2	-3	2.4*	4
CCOc1ccccc1NC(=O)c1c(NC(=O)c2ccccc2)sc2c1CCC(C)C2 (stereo unspecified)	/	8	/	/	/
N#Cc1cc2c(nc1SCc1nc3ccccc3[nH]1)CCC2	i	9	-24	2.1*	33
COc1ccc(C)cc1NC(=O)CN1CCN(C/C=C/c2ccccc2)CC1	/	/	/	2.3*	/
O=C(Nc1ccc(Cl)cc1)NC1(C(=O)NCCCN2CCOCC2)CCCCC1	i	-7	-9	2.7*	-4
CCc1nc(SCC(=O)NNC(=O)C2CCCCC2)c2ccccc2n1	/	/	/	1.7	/
Cc1occc1C(=O)NNC(=O)Cc1ccccc1	/	/	/	1.1	/
O=C(NNC1=C(C(=O)C(F)(F)F)CCC1)c1ccccc1Cl	/	/	/	2.1*	/
COc1ccc(Br)cc1/C=C/C(=O)Nc1cccc(S(N)(=O)=O)c1	/	1	/	/	/
Cc1cc(Br)cc(/C=N/NC(=O)c2ccc3c(c2)OCO3)c1O	/	-3	/	/	/
COc1cc(/C=C2\C(=O)NC(=S)N(c3ccccc3)C2=O)cc([N+](=O)[O-])c1O	/	59*	/	/	/
COc1cc(NC(=O)COc2cccc(C)c2C)c(OC)cc1Cl	/	-5	/	/	/
CCOc1ccc(N2C(=O)S/C(=C\C=C\c3ccccc3)C2=O)cc1	/	-6	/	/	/
COc1ccc(NC(=S)NNC(=O)OC(C)(C)C)cc1OC	/	/	/	2.5*	/
CCCCCn1c(N2CCN(c3cccc(Cl)c3)CC2)nc2c1c(=O)[nH]c(=O)n2C	i	4	29	2*	1
O=C1CS/C(=N\N=C\c2cccc(Br)c2)N1	/	9	/	/	/
CCOc1ccc(C2=C/C(=C/c3ccc(C)o3)C(=O)O2)cc1	/	-4	/	/	/
CCN1CCCC1CN(Cc1cc2cc(C)ccc2[nH]c1=O)C(=O)Nc1ccccc1OC (stereo unspecified)	i	8	16	1.6	4
Cc1ccc(C)c(NC(=S)NNC(=O)c2ccc(Br)o2)c1	/	/	/	2.3*	/
COC(=O)c1c(N)sc(C(=O)Nc2ccccc2OC)c1C	/	66*	/	/	/
SMILES	BAP1 block	HePTP inh	MKP-1 inh	PLAP act	Cdc25B inh
Cn1c2ccccc2n2ncnc12	i	/	/	/	/
O=C(N/N=C/c1cc(Br)ccc1OCc1ccccc1)C(O)(c1ccccc1)c1ccccc1	/	-5	/	/	/
O=C(Cc1ccc(F)cc1)Nc1cccc2ccccc12	/	103*	/	/	/
CCc1ccc(S(=O)(=O)Nc2ccc(NC(C)=O)cc2)cc1	/	103*	/	/	/
COC(=O)/C=C1\S/C(=N/NC(=O)c2ccccc2)NC1=O	/	/	/	2.5*	/
CC(C)c1ccc(-c2cc(C(=O)O)c3ccccc3n2)cc1	/	1	/	/	/
CCC(Sc1nc2ccccc2[nH]1)C(=O)Nc1cc(C)on1 (stereo unspecified)	/	4	9	2.1*	-21
CC(=O)c1ccc(-n2c(-c3cc(-c4ccco4)[nH]n3)n[nH]c2=S)cc1	/	/	/	2.6*	/
Cc1nc(SCC(=O)Nc2ccc3c(c2)OCCO3)c2oc3ccccc3c2n1	/	1	/	1.2	/
COCCCNC(=S)NNC(=O)c1cccnc1	/	/	/	2.7*	/
Cc1ccc(/C=C2\C=C(c3ccc(Cl)cc3)OC2=O)o1	/	82*	/	/	/
O=C1CS/C(=N\N=C\c2cn(Cc3ccc(Cl)cc3Cl)c3ccccc23)N1	/	66*	/	/	/
CNc1ccc([N+](=O)[O-])cc1N/C=C1\CCc2ccccc2C1=O	/	104*	/	/	/
CCOc1cc(/C=C2/SC(=S)N(c3ccccc3)C2=O)ccc1OS(=O)(=O)c1ccccc1	/	0	/	/	/
O=C(CSc1nc2[nH]ncc2c(=O)n1-c1ccccc1)c1ccc2c(c1)OCCO2	i	0	36	2.4*	-9
CS(=O)(=O)N(CC(=O)N1CCc2ccccc2C1)Cc1ccccc1	/	/	/	2.2*	/
Cn1ccnc1Sc1ccc(C2Nc3ccc4ccccc4c3C3=C2C(=O)CC(C)(C)C3)cc1[N+](=O)[O-] (stereo unspecified)	/	6	/	/	/
O=C(COc1ccc([N+](=O)[O-])cc1)Nc1ccc2nn(-c3ccccc3)nc2c1	/	11	/	/	/
COc1ccc(C(CC(=O)N2CCOCC2)c2ccccc2)cc1 (stereo unspecified)	/	12	/	/	/
COc1ccc(C(=O)N/N=C/c2cc(OC)c(O)c([N+](=O)[O-])c2)cc1OC	/	-7	/	/	/
Cc1c(O)ccc(-c2[nH]ncc2-c2nc3ccccc3s2)c1O	/	/	/	2.2*	/
CC(C)(C)C1(C)OC(O)(C(Cl)(Cl)Cl)CC1=O (stereo unspecified)	/	103*	/	/	/
O=S(=O)(N/N=C/c1ccccc1C(F)(F)F)c1ccc(Cl)cc1	/	-7	/	/	/
